# According to ChEMBL document CHEMBL1201862, “PubChem BioAssay data set” (2004):
# Screen size: about 320,000 compounds; about 740 (0.23%) were called active. About 2% were inconclusive and are not listed. The calls are words filed in the database; no cut-off is given here. The full list was thinned out, with actives kept by preference.
# System: Saccharomyces cerevisiae
# Experiment: qHTS Assay for Small Molecule Inhibitors of Mitochondrial Division or Activators of Mitochondrial Fusion.
# Format: functional
# Settings: read-out: Potency
row,Structure (SMILES),AC50
1,O=C(O)Cc1ccccc1Nc1c(Cl)cccc1Cl [DICLOFENAC SODIUM],20.6 µM (active)
